Over roughly 2,300 compounds, “relative growth” has its median near 1; the lowest 2% begin near 0.046. A selection follows.

This assay has as its system E. coli BW25113. The assay can be described thus: relative growth (fraction of control); higher = less inhibition. To be noted: 50 µM.
As for `CC12CCC3C(=CCc4cc(O)ccc43)C1CCC2=O` (stereo unspecified), the relative growth turned out to be 0.988.
The same measure for `CCC1OC(=O)C(C)C(OC2CC(C)(OC)C(O)C(C)O2)C(C)C(OC2OC(C)CC(N(C)C)C2O)C(C)(O)CC(C)C(=O)C(C)C(O)C1(C)O.CCCCCCCCCCCCCCCCCC(=O)O` (stereo unspecified): 0.665; for `NCCCC(N)C(=O)O.NCCCC(N)C(=O)O.O=C(O)CCC(=O)C(=O)O`: 1.09.
`C=CC1CN2CCC1CC2C(O)c1ccnc2ccc(OC)cc12` (stereo unspecified) gave a relative growth of 1.02.
In the case of `Cc1ccsc1C=CC1=NCCCN1C.O=C(O)CC(O)(CC(=O)O)C(=O)O`, the relative growth was 0.986.
The same measure for `CN(C)C1C(O)=C(C(N)=O)C(=O)C2(O)C(O)=C3C(=O)c4c(O)cccc4C(C)(O)C3CC12.Cl` (stereo unspecified): 0.0522.
The same measure for `CN1CCN(C2=Nc3ccccc3Oc3ccc(Cl)cc32)CC1.O=C(O)CCC(=O)O`: 1.08; for `C#CCCCCCCCCCCCC(O)CC(O)COC(C)=O.C=CCCCCCCCCCCCC(O)CC(O)COC(C)=O` (stereo unspecified): 1.03.
Consider `CCN(CC)CCOCCOC(=O)C1(c2ccccc2)CCCC1.O=C(O)CC(O)(CC(=O)O)C(=O)O`, for which the relative growth was 1.08.
As for `CN(C)CCC(c1ccc(Cl)cc1)c1ccccn1.O=C(O)C=CC(=O)O` (stereo unspecified), the relative growth was found to be 0.967.
The molecule `CCCCCCc1ccc(O)cc1O.Nc1c2ccccc2nc2ccccc12` showed a relative growth of 0.591.
As for `Cl.N[C@H](Cc1ccccc1)C(=O)O`, the relative growth amounted to 1.
The figure for `O=C(O)C(O)C(O)C(=O)O.OCc1cccnc1` (stereo unspecified) is 1.06.
The molecule `CNCC(O)C(O)C(O)C(O)CO.Cc1c(Nc2ncccc2C(=O)O)cccc1C(F)(F)F` showed a relative growth of 1.04.
The molecule `CCCCCNC(=N)NN=Cc1c[nH]c2ccc(OC)cc12.O=C(O)C=CC(=O)O` returned a relative growth of 0.879.
The same measure for `CCN(CC)CCOCCOC(=O)C(CC)(CC)c1ccccc1.O=C(O)CC(O)(CC(=O)O)C(=O)O`: 1.1.
As to `CN1CCCN=C1C=Cc1cccs1.O=C(O)c1cc2ccccc2c(Cc2c(O)c(C(=O)O)cc3ccccc23)c1O`, the relative growth was found to be 1.13.
In the case of `CCC1OC(=O)CC(O)C(C)C(OC2OC(C)C(OC3CC(C)(O)C(O)C(C)O3)C(N(C)C)C2O)C(CC=O)CC(C)C(=O)C=CC(C)=CC1COC1OC(C)C(O)C(OC)C1OC.O=C(O)C(O)C(O)C(=O)O` (stereo unspecified), the relative growth amounted to 1.09.
The same measure for `CC(=O)OC1CC2(C)C(CC(O)C3C4(C)CCC(O)C(C)C4CCC32C)C1=C(CCC=C(C)C)C(=O)O` (stereo unspecified): 1.12; for `NNC(=O)c1ccncc1.Nc1ccc(C(=O)O)c(O)c1`: 0.943; for `O=C(O)CCC(=O)O.O=C(OC1CN2CCC1CC2)N1CCc2ccccc2C1c1ccccc1` (stereo unspecified): 1.02.
For `CCC(=O)OC1C(OC2C(C)C(OC3CC(C)(OC)C(O)C(C)O3)C(C)C(=O)OC(CC)C(C)(O)C(O)C(C)C(=O)C(C)CC2(C)O)OC(C)CC1N(C)C.CCCCCCCCCCCCOS(=O)(=O)O` (stereo unspecified), the relative growth amounted to 0.953.
The same measure for `Oc1ccc(Cl)c2cccnc12`: 0.421; for `CN1CCc2nc(C(=O)NC3CC(C(=O)N(C)C)CCC3NC(=O)C(=O)Nc3ccc(Cl)cn3)sc2C1.Cc1ccc(S(=O)(=O)O)cc1.O` (stereo unspecified): 1.01; for `CC(=O)c1ccc2c(c1)N(CCCN1CCN(CCO)CC1)c1ccccc1S2.O=C(O)C=CC(=O)O`: 1.17.
The same measure for `CC(=O)OCC(=O)C1(O)C(C)CC2C3CCC4=CC(=O)C=CC4(C)C3(F)C(O)CC21C` (stereo unspecified): 0.913; for `OCC(O)C(O)C(OC1OC(CO)C(O)C(O)C1O)C(O)CO` (stereo unspecified): 0.991; for `CC1CC2C3CCC4=CC(=O)C=CC4(C)C3(F)C(O)CC2(C)C1(O)C(=O)COP(=O)([O-])[O-].[Na+].[Na+]` (stereo unspecified): 1.1.
`CN1C(C)(C)CCCC1(C)C.O=C(O)C(O)C(O)C(=O)O`: the relative growth was 0.993.
The figure for `CN(C)CCN(Cc1ccccc1)c1ccccn1.O=C(O)CC(O)(CC(=O)O)C(=O)O` is 0.763; for `CCC(=C(c1ccccc1)c1ccc(OCCN(C)C)cc1)c1ccccc1.O=C(O)CC(O)(CC(=O)O)C(=O)O` it is 0.642.

The record behind these values is published antibiotic growth screens (doi:10.1016/j.cell.2020.01.021).
